Source: paper PMC7862700, “An all-to-all approach to the identification of sequence-specific readers for epigenetic DNA modifications on cytosine”

How the values were obtained:
Experiment in all cases: DAPPL (digital affinity profiling via proximity ligation, sequencing); 10 mM Tris-HCl pH 7.5, 50 mM NaCl, 1 mM DTT, 4% glycerol, room temperature, 30 min; GST-TFs on glutathione beads, 16-mer random dsDNA library, 0.1% formaldehyde crosslink after washing; high values mean tight binding
FEV = target: T1, FEV (Homo sapiens, UniProt Q99581 1-238); conditions: protein: recombinant; tags: N-terminal GST; dsDNA, one strand shown
T1 sequence: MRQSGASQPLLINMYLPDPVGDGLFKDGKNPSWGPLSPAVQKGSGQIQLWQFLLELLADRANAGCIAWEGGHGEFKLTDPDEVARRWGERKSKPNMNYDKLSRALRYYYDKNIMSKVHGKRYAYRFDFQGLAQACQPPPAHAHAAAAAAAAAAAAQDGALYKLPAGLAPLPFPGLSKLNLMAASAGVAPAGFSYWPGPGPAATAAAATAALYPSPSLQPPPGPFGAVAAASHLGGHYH
Procedure, shortened: (§1)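 In yeast, human transcription factors were expressed with a GST fusion, then pulled down on glutathione beads and given DNA barcodes. Pooled with a tag-only sample, they were exposed to 200 nmole of a 16-mer random double-stranded DNA library (Tris/NaCl/DTT/glycerol buffer, room temperature, 30 min), washed, crosslinked with 0.1% formaldehyde, proximity-ligated using BsaI/T4 ligase for 1 h at 37 °C, PCR-amplified and read on an Illumina NextSeq500. Each hexamer's frequency of reads for a factor, divided by the matching frequency for the tag-only sample, gives the binding signal.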

ETV5 = ETV5 (Homo sapiens, UniProt P41161 1-510); conditions: protein: recombinant; tags: N-terminal GST; dsDNA, one strand shown
Chain of ETV5 (P41161 whole entry): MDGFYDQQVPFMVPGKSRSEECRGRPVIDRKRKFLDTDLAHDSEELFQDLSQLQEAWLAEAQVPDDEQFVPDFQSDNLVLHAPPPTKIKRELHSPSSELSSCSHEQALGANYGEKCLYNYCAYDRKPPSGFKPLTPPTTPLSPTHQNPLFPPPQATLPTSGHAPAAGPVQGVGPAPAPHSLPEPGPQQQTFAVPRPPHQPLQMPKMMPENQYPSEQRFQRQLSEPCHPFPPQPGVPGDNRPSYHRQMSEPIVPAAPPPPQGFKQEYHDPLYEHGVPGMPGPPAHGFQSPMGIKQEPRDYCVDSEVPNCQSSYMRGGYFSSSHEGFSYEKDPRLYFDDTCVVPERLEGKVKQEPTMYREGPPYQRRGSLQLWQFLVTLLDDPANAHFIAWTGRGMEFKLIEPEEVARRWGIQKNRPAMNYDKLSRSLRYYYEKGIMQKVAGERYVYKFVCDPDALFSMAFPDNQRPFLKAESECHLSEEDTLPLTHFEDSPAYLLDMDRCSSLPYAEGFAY
Procedure, shortened: as §1

HSF1 = HSF1 (Homo sapiens, UniProt Q00613 1-529); conditions: protein: recombinant; tags: N-terminal GST; chain copies: 3; dsDNA, one strand shown
Chain of HSF1 (Q00613 whole entry): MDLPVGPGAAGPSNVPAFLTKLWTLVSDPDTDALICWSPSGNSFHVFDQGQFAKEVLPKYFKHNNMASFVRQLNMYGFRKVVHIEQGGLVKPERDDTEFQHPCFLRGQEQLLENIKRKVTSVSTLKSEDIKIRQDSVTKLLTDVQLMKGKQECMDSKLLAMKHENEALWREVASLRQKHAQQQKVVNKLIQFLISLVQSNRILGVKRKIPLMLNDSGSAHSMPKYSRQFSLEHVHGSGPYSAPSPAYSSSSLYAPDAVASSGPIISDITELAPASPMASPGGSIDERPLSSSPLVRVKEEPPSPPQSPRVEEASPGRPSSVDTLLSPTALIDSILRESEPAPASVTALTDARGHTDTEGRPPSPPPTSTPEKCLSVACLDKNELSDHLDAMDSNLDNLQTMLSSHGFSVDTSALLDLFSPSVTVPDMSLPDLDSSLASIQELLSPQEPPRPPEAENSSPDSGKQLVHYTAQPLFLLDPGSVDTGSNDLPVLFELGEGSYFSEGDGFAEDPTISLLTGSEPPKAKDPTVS
Procedure, shortened: as §1

SPIC = target: T2, SPIC (Homo sapiens, UniProt Q8N5J4 1-248); conditions: protein: recombinant; tags: N-terminal GST; dsDNA, one strand shown
T2 sequence: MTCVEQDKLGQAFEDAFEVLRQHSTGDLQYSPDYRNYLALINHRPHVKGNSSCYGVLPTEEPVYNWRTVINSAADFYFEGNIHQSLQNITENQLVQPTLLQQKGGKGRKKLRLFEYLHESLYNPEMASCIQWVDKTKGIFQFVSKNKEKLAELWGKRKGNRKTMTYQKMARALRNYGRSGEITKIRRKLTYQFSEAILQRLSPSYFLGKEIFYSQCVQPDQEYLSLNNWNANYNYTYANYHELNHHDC
Procedure, shortened: as §1

ELF4 = ELF4 (Homo sapiens, UniProt Q99607 1-663); conditions: protein: recombinant; tags: N-terminal GST; dsDNA, one strand shown
Chain of ELF4 (Q99607 whole entry): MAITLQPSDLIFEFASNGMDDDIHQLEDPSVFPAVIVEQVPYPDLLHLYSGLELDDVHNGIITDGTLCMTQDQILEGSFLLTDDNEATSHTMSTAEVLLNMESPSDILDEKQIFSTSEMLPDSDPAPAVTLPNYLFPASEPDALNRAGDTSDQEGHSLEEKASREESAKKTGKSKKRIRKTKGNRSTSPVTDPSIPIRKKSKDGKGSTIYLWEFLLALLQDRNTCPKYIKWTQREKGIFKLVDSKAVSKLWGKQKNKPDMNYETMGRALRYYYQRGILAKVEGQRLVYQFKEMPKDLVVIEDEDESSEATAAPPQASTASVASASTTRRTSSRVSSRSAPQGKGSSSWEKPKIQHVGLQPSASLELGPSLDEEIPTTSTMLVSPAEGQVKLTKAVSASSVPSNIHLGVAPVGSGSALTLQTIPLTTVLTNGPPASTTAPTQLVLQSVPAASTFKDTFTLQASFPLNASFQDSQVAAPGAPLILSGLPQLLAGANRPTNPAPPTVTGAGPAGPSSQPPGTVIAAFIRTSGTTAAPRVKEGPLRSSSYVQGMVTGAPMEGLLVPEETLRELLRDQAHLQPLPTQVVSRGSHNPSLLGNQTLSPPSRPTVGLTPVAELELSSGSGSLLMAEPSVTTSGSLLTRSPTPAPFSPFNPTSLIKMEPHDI
Procedure, shortened: as §1

ELK4 = target: T3, ELK4 (Homo sapiens, UniProt P28324-2 1-405); conditions: protein: recombinant; tags: N-terminal GST; dsDNA, one strand shown
T3 sequence: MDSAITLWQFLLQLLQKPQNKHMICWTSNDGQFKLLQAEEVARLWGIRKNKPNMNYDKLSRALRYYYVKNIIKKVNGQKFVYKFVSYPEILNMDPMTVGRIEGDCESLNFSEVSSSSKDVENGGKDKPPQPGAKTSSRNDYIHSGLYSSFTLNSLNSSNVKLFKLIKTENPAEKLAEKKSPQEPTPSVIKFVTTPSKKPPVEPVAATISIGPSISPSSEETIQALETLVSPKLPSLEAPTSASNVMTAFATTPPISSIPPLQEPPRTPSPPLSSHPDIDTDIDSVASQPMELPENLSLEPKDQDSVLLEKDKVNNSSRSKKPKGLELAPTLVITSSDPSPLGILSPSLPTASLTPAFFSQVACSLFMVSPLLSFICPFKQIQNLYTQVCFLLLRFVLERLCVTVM
Procedure, shortened: as §1

ETV2 = target: T4, ETV2 (Homo sapiens, UniProt O00321 1-342); conditions: protein: recombinant; tags: N-terminal GST; dsDNA, one strand shown
T4 sequence: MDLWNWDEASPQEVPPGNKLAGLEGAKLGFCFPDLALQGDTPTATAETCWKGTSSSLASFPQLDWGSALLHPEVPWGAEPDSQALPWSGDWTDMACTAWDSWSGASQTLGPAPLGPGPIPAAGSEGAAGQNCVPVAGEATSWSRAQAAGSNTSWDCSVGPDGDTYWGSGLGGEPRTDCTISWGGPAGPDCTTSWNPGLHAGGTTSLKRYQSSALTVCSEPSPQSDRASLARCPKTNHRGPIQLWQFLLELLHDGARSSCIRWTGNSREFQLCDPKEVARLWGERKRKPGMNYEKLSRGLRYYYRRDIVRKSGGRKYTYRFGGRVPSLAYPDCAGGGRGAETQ
Procedure, shortened: as §1

ELF3 = target: T5, ELF3 (Homo sapiens, UniProt P78545 1-371); conditions: protein: recombinant; tags: N-terminal GST; dsDNA, one strand shown
T5 sequence: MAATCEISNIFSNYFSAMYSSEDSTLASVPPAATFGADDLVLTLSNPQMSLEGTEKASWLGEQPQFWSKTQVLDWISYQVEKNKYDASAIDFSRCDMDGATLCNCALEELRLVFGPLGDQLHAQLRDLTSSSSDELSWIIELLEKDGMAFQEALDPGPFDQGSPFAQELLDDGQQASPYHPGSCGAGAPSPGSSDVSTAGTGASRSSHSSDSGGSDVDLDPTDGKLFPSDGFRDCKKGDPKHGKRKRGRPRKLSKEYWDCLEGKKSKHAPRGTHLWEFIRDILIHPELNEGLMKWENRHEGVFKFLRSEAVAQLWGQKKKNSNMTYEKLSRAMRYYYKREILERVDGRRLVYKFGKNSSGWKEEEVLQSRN
Procedure, shortened: as §1

ETV1 = ETV1 (Homo sapiens, UniProt P50549 1-477); conditions: protein: recombinant; tags: N-terminal GST; dsDNA, one strand shown
Chain of ETV1 (P50549 whole entry): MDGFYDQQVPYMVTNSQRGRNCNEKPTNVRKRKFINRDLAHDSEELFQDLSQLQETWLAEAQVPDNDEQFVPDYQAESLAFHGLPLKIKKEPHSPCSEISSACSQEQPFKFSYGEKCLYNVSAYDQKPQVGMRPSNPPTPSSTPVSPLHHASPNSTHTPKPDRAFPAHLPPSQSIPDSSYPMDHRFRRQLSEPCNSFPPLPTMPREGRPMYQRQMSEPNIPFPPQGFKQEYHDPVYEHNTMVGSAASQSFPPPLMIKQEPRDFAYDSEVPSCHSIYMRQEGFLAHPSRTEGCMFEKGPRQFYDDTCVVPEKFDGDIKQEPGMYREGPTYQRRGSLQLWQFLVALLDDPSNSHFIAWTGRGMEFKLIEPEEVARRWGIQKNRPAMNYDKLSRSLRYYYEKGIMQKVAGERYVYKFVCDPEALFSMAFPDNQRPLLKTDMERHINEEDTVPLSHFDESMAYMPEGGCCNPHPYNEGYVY
Procedure, shortened: as §1

ERF = target: T6, ERF (Homo sapiens, UniProt P50548 1-548); conditions: protein: recombinant; tags: N-terminal GST; dsDNA, one strand shown
T6 sequence: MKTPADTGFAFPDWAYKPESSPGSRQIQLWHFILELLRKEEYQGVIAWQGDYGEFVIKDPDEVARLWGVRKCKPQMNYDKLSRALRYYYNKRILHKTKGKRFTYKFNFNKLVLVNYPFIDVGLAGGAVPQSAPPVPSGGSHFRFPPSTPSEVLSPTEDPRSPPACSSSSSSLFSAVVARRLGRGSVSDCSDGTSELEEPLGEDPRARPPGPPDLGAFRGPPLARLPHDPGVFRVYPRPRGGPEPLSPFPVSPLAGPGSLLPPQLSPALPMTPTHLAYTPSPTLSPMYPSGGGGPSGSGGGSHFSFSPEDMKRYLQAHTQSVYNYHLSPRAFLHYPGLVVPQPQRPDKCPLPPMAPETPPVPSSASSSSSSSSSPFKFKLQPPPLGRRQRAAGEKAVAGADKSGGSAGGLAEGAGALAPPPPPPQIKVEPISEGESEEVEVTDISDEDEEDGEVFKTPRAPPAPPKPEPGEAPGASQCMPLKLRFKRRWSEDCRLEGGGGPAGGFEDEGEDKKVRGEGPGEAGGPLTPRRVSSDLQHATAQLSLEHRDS
Procedure, shortened: as §1

ETV3L = target: T7, ETV3L (Homo sapiens, UniProt Q6ZN32 1-361); conditions: protein: recombinant; tags: N-terminal GST; dsDNA, one strand shown
T7 sequence: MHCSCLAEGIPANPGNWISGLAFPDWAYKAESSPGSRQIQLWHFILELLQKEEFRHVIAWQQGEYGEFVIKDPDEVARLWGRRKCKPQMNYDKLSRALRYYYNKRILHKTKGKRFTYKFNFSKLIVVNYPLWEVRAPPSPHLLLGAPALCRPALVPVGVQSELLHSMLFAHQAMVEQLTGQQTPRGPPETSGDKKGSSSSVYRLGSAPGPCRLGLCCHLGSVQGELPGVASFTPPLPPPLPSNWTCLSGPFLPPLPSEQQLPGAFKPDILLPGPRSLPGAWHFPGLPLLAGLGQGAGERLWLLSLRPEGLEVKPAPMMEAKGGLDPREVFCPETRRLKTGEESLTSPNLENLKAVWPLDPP
Procedure, shortened: as §1

ETS2 = target: T8, ETS2 (Homo sapiens, UniProt P15036 1-469); conditions: protein: recombinant; tags: N-terminal GST; dsDNA, one strand shown
T8 sequence: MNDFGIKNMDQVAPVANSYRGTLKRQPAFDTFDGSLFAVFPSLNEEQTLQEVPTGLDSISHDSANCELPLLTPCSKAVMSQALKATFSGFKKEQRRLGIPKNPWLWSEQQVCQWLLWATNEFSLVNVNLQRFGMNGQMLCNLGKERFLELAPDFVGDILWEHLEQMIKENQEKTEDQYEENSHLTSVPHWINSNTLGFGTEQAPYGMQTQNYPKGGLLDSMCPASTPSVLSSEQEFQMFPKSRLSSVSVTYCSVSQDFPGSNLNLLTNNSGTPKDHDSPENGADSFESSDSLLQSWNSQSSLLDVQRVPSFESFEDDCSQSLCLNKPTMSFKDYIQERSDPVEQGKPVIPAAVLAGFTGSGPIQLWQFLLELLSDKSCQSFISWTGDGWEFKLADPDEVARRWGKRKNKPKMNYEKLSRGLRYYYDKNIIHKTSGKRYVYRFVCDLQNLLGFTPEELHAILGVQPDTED
Procedure, shortened: as §1

SPDEF = target: T9, SPDEF (Homo sapiens, UniProt O95238 1-335); conditions: protein: recombinant; tags: N-terminal GST; dsDNA, one strand shown
T9 sequence: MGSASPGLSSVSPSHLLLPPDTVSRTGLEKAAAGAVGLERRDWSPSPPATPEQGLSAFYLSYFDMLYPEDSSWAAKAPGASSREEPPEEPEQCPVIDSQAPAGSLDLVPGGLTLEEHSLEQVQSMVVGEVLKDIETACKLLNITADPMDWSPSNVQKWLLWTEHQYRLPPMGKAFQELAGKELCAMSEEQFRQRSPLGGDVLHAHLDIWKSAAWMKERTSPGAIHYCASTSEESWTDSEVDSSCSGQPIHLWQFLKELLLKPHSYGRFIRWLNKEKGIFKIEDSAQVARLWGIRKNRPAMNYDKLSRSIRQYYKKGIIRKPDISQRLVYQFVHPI
Procedure, shortened: as §1

ETV7 = target: T10, ETV7 (Homo sapiens, UniProt Q9Y603 1-341); conditions: protein: recombinant; tags: N-terminal GST; dsDNA, one strand shown
T10 sequence: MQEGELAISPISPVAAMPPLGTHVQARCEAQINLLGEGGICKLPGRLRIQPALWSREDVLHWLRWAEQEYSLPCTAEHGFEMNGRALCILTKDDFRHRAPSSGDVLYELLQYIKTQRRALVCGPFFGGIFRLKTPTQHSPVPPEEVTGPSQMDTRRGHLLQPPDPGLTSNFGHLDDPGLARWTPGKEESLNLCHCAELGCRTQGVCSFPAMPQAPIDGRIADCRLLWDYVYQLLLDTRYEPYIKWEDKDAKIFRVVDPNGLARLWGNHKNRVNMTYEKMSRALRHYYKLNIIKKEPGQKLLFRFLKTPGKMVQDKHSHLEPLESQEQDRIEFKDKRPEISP
Procedure, shortened: as §1

ELF5 = target: T11, ELF5 (Homo sapiens, UniProt Q9UKW6-2 1-255); conditions: protein: recombinant; tags: N-terminal GST; dsDNA, one strand shown
T11 sequence: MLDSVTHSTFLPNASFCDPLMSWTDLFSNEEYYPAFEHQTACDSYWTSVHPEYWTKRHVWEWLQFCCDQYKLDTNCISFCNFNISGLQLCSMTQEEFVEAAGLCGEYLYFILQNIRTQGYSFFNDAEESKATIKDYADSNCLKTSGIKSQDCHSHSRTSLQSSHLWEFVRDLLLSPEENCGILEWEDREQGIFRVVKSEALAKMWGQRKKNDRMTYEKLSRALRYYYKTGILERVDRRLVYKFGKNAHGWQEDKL
Procedure, shortened: as §1

ETV3 = target: T12, ETV3 (Homo sapiens, UniProt P41162-2 1-143); conditions: protein: recombinant; tags: N-terminal GST; dsDNA, one strand shown
T12 sequence: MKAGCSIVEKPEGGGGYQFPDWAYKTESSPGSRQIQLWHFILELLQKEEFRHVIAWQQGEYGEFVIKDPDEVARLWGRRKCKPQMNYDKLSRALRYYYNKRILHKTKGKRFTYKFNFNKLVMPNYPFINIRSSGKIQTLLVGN
Procedure, shortened: as §1

ETV6 = ETV6 (Homo sapiens, UniProt P41212 1-452); conditions: protein: recombinant; tags: N-terminal GST; dsDNA, one strand shown
Chain of ETV6 (P41212 whole entry): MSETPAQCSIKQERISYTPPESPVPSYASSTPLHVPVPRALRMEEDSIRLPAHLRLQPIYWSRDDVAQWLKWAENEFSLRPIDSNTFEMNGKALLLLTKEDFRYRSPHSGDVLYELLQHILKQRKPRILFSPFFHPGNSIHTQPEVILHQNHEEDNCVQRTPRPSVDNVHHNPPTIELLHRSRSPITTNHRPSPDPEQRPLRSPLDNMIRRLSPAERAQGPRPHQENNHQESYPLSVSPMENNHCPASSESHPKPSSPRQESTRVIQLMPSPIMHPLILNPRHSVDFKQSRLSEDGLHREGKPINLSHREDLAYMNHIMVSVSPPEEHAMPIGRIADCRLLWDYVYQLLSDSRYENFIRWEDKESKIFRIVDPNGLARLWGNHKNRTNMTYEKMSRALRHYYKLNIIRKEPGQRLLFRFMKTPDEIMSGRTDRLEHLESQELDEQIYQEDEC
Procedure, shortened: as §1

**Q.** Which results are given for ATGTCC?
**A.** binding signal (FEV): 1.84 fold enrichment (6-mer frequency, TF over GST control); binding signal (ETV5): 1.62 fold enrichment (6-mer frequency, TF over GST control); binding signal (HSF1): 1.03 fold enrichment (6-mer frequency, TF over GST control); binding signal (SPIC): 1.54 fold enrichment (6-mer frequency, TF over GST control); binding signal (ELF4): 1.51 fold enrichment (6-mer frequency, TF over GST control); binding signal (ELK4): 1.57 fold enrichment (6-mer frequency, TF over GST control); binding signal (ETV2): 1.77 fold enrichment (6-mer frequency, TF over GST control); binding signal (ELF3): 1.85 fold enrichment (6-mer frequency, TF over GST control); binding signal (ETV1): 1.66 fold enrichment (6-mer frequency, TF over GST control); binding signal (ERF): 1.36 fold enrichment (6-mer frequency, TF over GST control); binding signal (ETV3L): 1.7 fold enrichment (6-mer frequency, TF over GST control); binding signal (ETS2): 1.58 fold enrichment (6-mer frequency, TF over GST control); binding signal (SPDEF): 2.05 fold enrichment (6-mer frequency, TF over GST control); binding signal (ETV7): 1.71 fold enrichment (6-mer frequency, TF over GST control); binding signal (ELF5): 1.65 fold enrichment (6-mer frequency, TF over GST control); binding signal (ETV3): 1.8 fold enrichment (6-mer frequency, TF over GST control); binding signal (ETV6): 1.57 fold enrichment (6-mer frequency, TF over GST control)
